# PfHsp40 rescue = restores yeast growth despite PfHsp40 toxicity; S. cerevisiae expressing PfHsp40, growth rescue, ATP luminescence; growth rescue, % at 12.5 µM; hit rate 0.68% among 340,000; in the data active means growth rescue above about 28%, passing the limit was not always enough; inconclusive means no clear call, values can overlap the other calls;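 further: yeast W303a lacking pdr1 and pdr3 grown in galactose medium; growth measured after three days at 30 °C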
# TcdB inh = blocks C. difficile toxin B glycohydrolase activity; inhibition, % at 9.99 µM; AID 652162; TcdB glycohydrolase enzymatic assay, plate reader; hit rate 0.24% among 350,000; P18177; in the data active means inhibition above about 10%
# Target sequence (P18177 whole entry, looked up): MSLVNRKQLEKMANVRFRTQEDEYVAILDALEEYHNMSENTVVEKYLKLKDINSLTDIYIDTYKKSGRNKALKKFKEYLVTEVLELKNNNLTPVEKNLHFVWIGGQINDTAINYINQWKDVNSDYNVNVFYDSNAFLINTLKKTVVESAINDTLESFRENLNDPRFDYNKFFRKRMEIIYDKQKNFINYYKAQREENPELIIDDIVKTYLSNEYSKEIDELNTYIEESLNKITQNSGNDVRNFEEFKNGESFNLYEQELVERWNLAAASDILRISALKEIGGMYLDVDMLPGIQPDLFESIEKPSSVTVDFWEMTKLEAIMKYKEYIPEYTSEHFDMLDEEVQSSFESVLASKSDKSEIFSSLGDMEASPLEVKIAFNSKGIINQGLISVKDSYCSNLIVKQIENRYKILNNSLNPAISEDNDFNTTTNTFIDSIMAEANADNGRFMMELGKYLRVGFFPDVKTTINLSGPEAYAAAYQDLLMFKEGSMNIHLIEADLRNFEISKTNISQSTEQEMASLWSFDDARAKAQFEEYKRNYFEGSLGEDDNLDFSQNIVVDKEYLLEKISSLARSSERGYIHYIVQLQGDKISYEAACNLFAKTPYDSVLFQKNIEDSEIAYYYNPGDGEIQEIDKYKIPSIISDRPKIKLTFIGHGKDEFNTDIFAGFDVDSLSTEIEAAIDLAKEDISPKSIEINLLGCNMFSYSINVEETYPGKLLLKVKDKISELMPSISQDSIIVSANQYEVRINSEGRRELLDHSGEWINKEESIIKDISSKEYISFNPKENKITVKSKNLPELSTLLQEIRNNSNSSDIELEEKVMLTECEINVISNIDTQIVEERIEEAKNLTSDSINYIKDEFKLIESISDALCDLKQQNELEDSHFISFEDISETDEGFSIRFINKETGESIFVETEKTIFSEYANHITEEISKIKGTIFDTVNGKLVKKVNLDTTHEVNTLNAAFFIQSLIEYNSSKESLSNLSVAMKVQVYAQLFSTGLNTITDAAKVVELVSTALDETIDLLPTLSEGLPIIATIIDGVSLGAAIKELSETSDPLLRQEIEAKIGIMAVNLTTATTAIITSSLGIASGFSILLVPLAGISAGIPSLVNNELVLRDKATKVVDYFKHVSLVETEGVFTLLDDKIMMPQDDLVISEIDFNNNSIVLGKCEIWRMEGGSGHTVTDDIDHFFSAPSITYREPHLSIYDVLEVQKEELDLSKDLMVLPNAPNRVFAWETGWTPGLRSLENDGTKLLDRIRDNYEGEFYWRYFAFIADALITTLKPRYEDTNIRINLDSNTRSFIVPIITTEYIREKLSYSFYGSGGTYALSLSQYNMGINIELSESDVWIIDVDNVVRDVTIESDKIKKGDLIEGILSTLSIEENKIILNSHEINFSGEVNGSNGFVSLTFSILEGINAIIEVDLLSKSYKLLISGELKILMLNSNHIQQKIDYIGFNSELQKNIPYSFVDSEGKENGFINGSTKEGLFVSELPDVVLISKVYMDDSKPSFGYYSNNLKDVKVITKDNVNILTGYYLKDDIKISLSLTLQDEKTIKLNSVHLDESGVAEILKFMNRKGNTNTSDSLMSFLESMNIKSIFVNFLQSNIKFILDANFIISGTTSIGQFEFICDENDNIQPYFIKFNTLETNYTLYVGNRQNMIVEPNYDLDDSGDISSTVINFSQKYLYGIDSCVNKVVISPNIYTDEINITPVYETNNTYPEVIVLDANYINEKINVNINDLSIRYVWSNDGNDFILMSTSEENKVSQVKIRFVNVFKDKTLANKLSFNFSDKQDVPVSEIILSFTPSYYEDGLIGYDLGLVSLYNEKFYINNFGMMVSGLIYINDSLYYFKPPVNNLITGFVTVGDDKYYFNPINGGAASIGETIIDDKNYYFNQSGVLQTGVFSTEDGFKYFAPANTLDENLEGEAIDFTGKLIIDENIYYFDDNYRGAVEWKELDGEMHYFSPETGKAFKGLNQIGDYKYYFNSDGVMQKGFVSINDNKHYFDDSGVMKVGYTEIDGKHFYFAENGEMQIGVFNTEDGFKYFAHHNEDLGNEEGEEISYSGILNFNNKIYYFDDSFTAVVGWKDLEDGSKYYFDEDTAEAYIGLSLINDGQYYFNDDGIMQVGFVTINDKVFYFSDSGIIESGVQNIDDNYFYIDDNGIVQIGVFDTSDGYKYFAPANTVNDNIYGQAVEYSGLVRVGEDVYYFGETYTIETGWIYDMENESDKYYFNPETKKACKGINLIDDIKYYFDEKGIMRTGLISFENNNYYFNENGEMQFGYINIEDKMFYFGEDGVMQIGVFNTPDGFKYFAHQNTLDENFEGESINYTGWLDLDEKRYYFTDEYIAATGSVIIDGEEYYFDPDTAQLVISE
# Mtb BioA inh = blocks M. tuberculosis BioA enzyme activity; purified M. tuberculosis BioA enzyme, plate reader; inhibition, % at 9.99 µM; hit rate 0.096% among 360,000; AID 602481; in the data active means inhibition above about 40%; inconclusive means no clear call, values can overlap the other calls
# PrP 5UTR inh = suppresses PrP 5' UTR mRNA reporter expression; cell-based PrP 5' UTR mRNA reporter, plate reader; inhibition, % (test concentration not listed); hit rate 0.35% among 340,000; AID 488862; in the data active means inhibition above about 52%; further: 0 = median of the neutral control wells
# FadD28 FP inh = M. tuberculosis FadD28 bisubstrate binding inhibition; FadD28 bisubstrate probe binding, fluorescence polarization; inhibition, % at 12.5 µM; hit rate 0.22% among 360,000; AID 588549; in the data active means inhibition above about 8.5%, passing the limit was not always enough; inconclusive means no clear call, values can overlap the other calls
# * marks the source's active call; other numbers are inactive results; ? = inconclusive; . = no result given. This is a sample that favours compounds with a hit; in the whole collection about 1.1% have one here.
SMILES,PfHsp40 rescue,TcdB inh,Mtb BioA inh,PrP 5UTR inh,FadD28 FP inh
O=C1c2ccccc2NC(c2ccc(-c3cccs3)o2)N1O (centres undefined),58*,1,0,-34,-5
c1ccc2c(c1)nc1n2CCN1CCN1CCCC1,44*,0,-1,-14,-1
CCN1CCN(S(=O)(=O)c2ccc3[nH]c(=O)oc3c2)CC1,0,19*,1,-13,-2
Cc1ccc(NC(=O)C2C(c3ccccc3)C=CC(c3ccccc3)C2C(=O)O)cc1 (centres undefined),172*,.,0,-18,-4
COc1ccc(-c2nc(C#N)c(NCc3ccc(F)cc3)o2)cc1OC,14,.,3,-16,11*
Nc1ncnc2c1ncn2[C@@H]1O[C@H](CNCc2ccc(OCc3ccccc3)cc2)[C@@H](O)[C@H]1O,-1,1,-2,-16,?
C[C@@H]1CN([C@@H](C)CO)C(=O)c2cccc(NC(=O)Nc3ccc4c(c3)OCO4)c2O[C@H]1CN(C)C,.,-1,3,.,.
CCOC(=O)NNc1ccccc1,62*,0,.,-4,-4
CC12CN3CC(C)(CN(C1)C3c1ccccc1F)C2 (centres undefined),61*,0,.,-4,-1
Cc1c(Cl)cccc1NS(=O)(=O)c1ccc2c(c1)C1C=CCC1C(c1ccc(C(=O)O)cc1)N2 (centres undefined),35*,.,.,-32,28*
CCOc1ccc(-c2[nH]ncc2Oc2cccc(OC)c2)c(O)c1,336*,.,0,-9,-3
CCC(=O)Nc1ccc2c(c1)C(=O)N(C)[C@@H]1CC[C@@H](CC(=O)NCc3ccc(OC)cc3)O[C@@H]1CO2,.,0,0,.,.
O=C(O)c1ccc(-c2nnc(-c3ccccc3)o2)cc1,-3,13*,-1,-35,-1
Clc1cccc(-c2ccc3ncnc(NCc4cccs4)c3c2)c1,2,11*,-10,-2,0
COc1ccc([N+](=O)[O-])cc1NC(=S)NC(C)=O,-2,16*,.,-2,-2
O=C(Cn1cc(C(=O)C(F)(F)F)c2cc(Br)ccc21)N1CCOCC1,0,0,-1,-3,-1
C[C@@H]1CN([C@H](C)CO)C(=O)c2cc(NC(=O)CCN3CCOCC3)ccc2O[C@H]1CN(C)CC1CCCCC1,.,.,-1,.,.
Cc1ccc(NCc2ccccc2O)cc1,-1,.,.,-29,-1
O=S(=O)(c1cccc(Cl)c1)N1CCN(S(=O)(=O)c2ccc3c(c2)OCCO3)CC1,43*,-3,-1,-38,-2
C[C@@H]1CN([C@@H](C)CO)C(=O)c2cc(NC(=O)Nc3ccccc3)ccc2O[C@H]1CN(C)S(=O)(=O)c1cccs1,.,0,4,.,.
CCOC(=O)N1CCN=C1SCc1ccc(Cl)c(Cl)c1,0,12*,0,-7,-3
C[C@@H]1CN([C@@H](C)CO)C(=O)c2cc(C#Cc3cccnc3)cnc2O[C@@H]1CN(C)S(C)(=O)=O,.,0,5,.,.
O=C(C(=O)c1cc(Br)ccc1O)c1cc(Br)ccc1O,112*,2,.,-25,2
O=C(NCCCc1ccccc1)c1c(O)nc2sccn2c1=O,178*,0,-1,-11,0
COc1ccc(CN2C[C@H](O)COC[C@@H]3O[C@@H](CC(=O)N4CCc5ccccc5C4)CC[C@H]32)cc1,.,-1,-1,.,.
SMILES,PfHsp40 rescue,TcdB inh,Mtb BioA inh,PrP 5UTR inh,FadD28 FP inh
C[C@@H]1CN([C@H](C)CO)C(=O)c2cccc(NC(=O)Nc3cccc4ccccc34)c2O[C@H]1CN(C)C(=O)Nc1ccc2c(c1)OCO2,.,1,0,.,.
C[C@@H]1CN([C@H](C)CO)C(=O)c2cc(NS(=O)(=O)c3cccs3)ccc2O[C@@H](C)CCCCO[C@H]1CN(C)C(=O)C1CCCCC1,.,-1,.,.,.
O=C(Nc1ccc(O)cc1)c1ccc2c(c1)C(=O)N(Cc1ccco1)C2=O,-1,16*,.,-29,1
COc1cc(/C=C(\C#N)C(=O)N2CCCCC2)ccc1O,-1,14*,0,-13,-3
Cc1ccn2c(NC3CCCCC3)c(-c3cccc(-c4cccc(Cl)c4)c3)nc2c1,132*,1,-5,-22,-1
O=C(C[C@@H]1C[C@@H]2c3cc(NC(=O)c4ccc5c(c4)OCO5)ccc3O[C@@H]2[C@@H](CO)O1)NCc1ccc(Oc2ccccc2)cc1,.,0,-1,.,.
C/C(=N\Nc1ccc([N+](=O)[O-])cc1)c1cccc(N)c1,?,15*,0,-41,-2
CCCNC(=O)N1CC2(CCN(CC3CCCC3)CC2)c2c([nH]c3cc(OC)ccc23)[C@@H]1CO,.,0,.,.,.
O=C(O)c1[nH]c2ccccc2c1C(c1ccccc1)c1c(C(=O)O)[nH]c2ccccc12,23,2,0,-22,22*
O=C(C[C@H]1CC[C@H]2[C@@H](COC[C@H](O)CN2C(=O)Nc2ccc(Cl)c(Cl)c2)O1)NCc1ccccc1,.,0,0,.,.
Cc1ccc(S(=O)(=O)Nc2ccc3c(c2)C(=O)N([C@@H](C)CO)C[C@H](C)[C@H](CN(C)S(=O)(=O)c2ccc(C)cc2)OCCCC[C@H](C)O3)cc1,.,-1,-3,.,.
CN1CCN(C(=O)C[C@H]2CC[C@H]3[C@@H](COC[C@H](O)CN3Cc3cccc(F)c3)O2)CC1,.,-1,2,.,.
COc1ccc(NS(=O)(=O)c2ccc3c(c2)[C@H]2C=CC[C@H]2[C@@H](c2ccc(C(=O)O)cc2)N3)cc1,0,1,2,-15,32*
O=C(Cn1cc(C(=O)C(F)(F)F)c2ccccc21)N1CCOCC1,48*,1,.,-22,0
COc1ccccc1-c1ccccc1[C@H]1[C@H](C#N)N(C(=O)CN(C)C)[C@H]1CO,.,0,.,.,.
O=C(CSc1ccc(-c2nc3ccccc3[nH]2)cn1)Nc1ccc2c(c1)OCCO2,-1,.,0,-190,-3
CNC[C@@H]1OCCCC[C@H](C)Oc2ccc(NC(=O)Nc3c(C)noc3C)cc2C(=O)N([C@@H](C)CO)C[C@@H]1C,.,-1,-1,.,.
COc1cc([N+](=O)[O-])cc(/C=N/NC(=O)C(O)(c2ccccc2)c2ccccc2)c1O,30*,0,1,-10,-1
N#C[C@@H]1[C@H](c2ccccc2C2=CCCCC2)[C@@H](CO)N1C(=O)C1CCOCC1,.,1,.,.,.
O=[N+]([O-])c1ccccc1/C=N/Nc1nnc(-c2ccccc2)c(-c2ccccc2)n1,42*,.,.,-14,-3
CN(Cc1ccccc1)C(=O)c1ccc(NC(=O)Cc2ccc(NC(=O)C3CCCN(C(=O)C4CCCC4)C3)cc2)cc1 (centres undefined),0,0,0,-21,-1
NS(=O)(=O)c1cccc(NS(=O)(=O)c2ccc(/C=C/C(=O)OCC(=O)c3ccccc3)cc2)c1,0,0,-1,-19,10*
O=C(COc1ccc(/C=N/NC(=O)c2ccc(O)cc2)cc1)Nc1cccc([N+](=O)[O-])c1,0,15*,.,-9,0
CCOc1cccc(/C=C/c2ccc3cccc(O)c3n2)c1O,2,1,-2,-47,-1
N#C/C(=C\Nc1ccccc1O)c1nc2ccccc2o1,452*,-9,-2,-39,0
COc1ccccc1C#Cc1cnc2c(c1)C(=O)N([C@@H](C)CO)C[C@@H](C)[C@H](CN(C)C(=O)CC1CC1)O2,.,1,-1,.,.
COCCNC(=O)C[C@H]1C[C@H]2c3cc(NS(=O)(=O)c4ccccc4)ccc3O[C@H]2[C@H](CO)O1,.,0,1,.,.
Cc1ccc(S(=O)(=O)Nc2ccc3c(c2)C(=O)N([C@H](C)CO)C[C@@H](C)[C@H](CN(C)C(=O)CCCN(C)C)OCCCC[C@@H](C)O3)cc1,.,0,-1,.,.

# From PubChem BioAssay
